Source: PubChem BioAssay
In the library only some 17% were active in any assay of this set; here they are far more common.
HepG2 viability – qHTS for Inhibitors of TGF-b: Cytotox Counterscreen; actives 0.76% (n = 410,000); AID 588856, 2011; HepG2 CAGA-GFP viability, ATP luminescence, 18 h; Potency, µM (doses to about 46.1 µM), for inactives: at the top dose activity change, negative = cytotoxicity, usual class: cytotoxic
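HepG2 CAGA-GFP cells (1000/well, DMEM with 1% FBS) received compound, then TGF-beta at 500 pg/mL final, and were incubated 18 hours at 37 degrees C. Viability was read by CellTiter-Glo luminescence. Media-only wells were set as complete cell-killing and DMSO as no toxicity.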
TGFb SMAD3 inh – qHTS for Inhibitors of TGF-b. HepG2 CAGA-GFP TGF-b/SMAD3 reporter, GFP fluorescence, 18 h; TGF-beta stimulated, 500 pg/mL final. Potency, µM (top dose mostly 46.1 µM), without a hit: at the top dose activity, negative = inhibition, usual class: inhibitors. actives 1.2% (n = 410,000). AID 588855, 2011; also: % is scaled to controls: 0 for no effect and ±100 for the full control effect; nearly all actives have a fitted effect of over 65% in size
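Smad-responsive CAGA-GFP expression was quantified in HEPG2 cells exposed to compounds and 500 pg/mL final TGF-beta for 18 h at 37 degrees C; unstimulated wells defined full inhibition.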
HT1080-NT tox – qHTS for induction of synthetic lethality in tumor cells producing 2HG: qHTS for the HT-1080-NT fibrosarcoma cell line; actives 1.6% (n = 360,000); Potency, µM (titrated, usually from 46.1 µM), for the others: at the highest dose activity, negative = less viability, usual class: cytotoxic; HT-1080-NT fibrosarcoma viability, CellTiter-Glo ATP luminescence, 48 h;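 also: NT is the 2HG producing partner of a matched IDH1 knockdown line; 0% = DMSO-treated cells and -100% = media-only wells without cells; nearly all actives have a fitted effect of over 55% in size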
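750 cells/well, RPMI + 5% FBS; 2 h settle, compound pin-transfer, 48 h at 37 degrees C. CellTiter-Glo 10 min RT, luminescence. Normalized to DMSO and media-only wells.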
HT1080 IDH1KD tx – qHTS for induction of synthetic lethality in tumor cells producing 2HG: qHTS for the HT-1080-IDH1KD cell line | HT-1080 IDH1 knockdown viability, ATP luminescence, 48 h | Potency, µM (top dose mostly 46.1 µM), inactives show top-dose activity, negative = toxicity, actives largely listed as cytotoxic | actives 2% (n = 360,000) | AID 686971, 2013;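 also: 0% = DMSO wells and -100% = cell-free medium wells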
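Knockdown cells (IDH1KD HT-1080) received compounds 2 h after plating at 750 cells/well and were kept 48 h at 37 °C in 5% FBS RPMI. A CellTiter-Glo luminescence read gave % activity for curve fitting.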
TDP1 cell CPT – qHTS for Inhibitors of human tyrosyl-DNA phosphodiesterase 1 (TDP1): qHTS in cells in presence of CPT; chicken DT40 Tdp1-/-;hTDP1 cells + 20 nM CPT, ATP luminescence, 48 h; Potency, µM (titrated, usually from 46.2 µM), for the others: at the highest dose activity change, negative = growth inhibition, most hits filed as inhibitors; actives 12% (n = 420,000); also: % is scaled to controls: 0 for no effect and ±100 for the full control effect; nearly all actives have a fitted effect of over 55% in size
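Cell growth measured by CellTiter-Glo luminescence after a minimum 48 h, 37 C compound exposure with 20 nM CPT in Tdp1-knockout DT40 cells stably expressing hTDP1, seeded 400/well; qHTS titration format.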
TDP1 cell noCPT – qHTS for Inhibitors of human tyrosyl-DNA phosphodiesterase 1 (TDP1): qHTS in cells in absence of CPT; Potency, µM (top dose mostly 46.2 µM), inactives show top-dose activity change, negative = growth inhibition, hits mostly inhibitors; DT40 Tdp1-/- hTDP1 cells, no CPT, ATP luminescence, 48 h; AID 686978, 2013; actives 15% (n = 420,000); also: % is scaled to controls: 0 for no effect and ±100 for the full control effect; nearly all actives have a fitted effect of over 55% in size
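Growth kinetics read by CellTiter-Glo luminescence after ≥48 hr at 37 °C. Cells: DT40 Tdp1-/- stably carrying human TDP1, 400 per well, compound exposure in the absence of CPT (DMSO vehicle).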
An asterisk follows results filed as active; ? = inconclusive; · = no result shown; ! = repeats disagree. Calls follow the shape of the dose curve; as a rule, active = well fitted curve in the direction sought with a large enough effect; inconclusive = small, poorly fitted or top-dose-only effect, or another doubt; inactive = no such curve, though single readings can be large; an effect the other way counts as inactive or inconclusive. Potency is read from the fitted curve at half-maximal effect.

SMILES	HepG2 viability	TGFb SMAD3 inh	HT1080-NT tox	HT1080 IDH1KD tx	TDP1 cell CPT	TDP1 cell noCPT
CCN(Cc1ccncc1)C(=O)c1cc(COc2c(F)cccc2F)on1	-7.2%	8.2%	21.4%	3.4%	?	-29.9%
COc1ccc(N=C2C(=O)N3CCCc4cccc2c43)cc1	9.5%	4.1%	-12.5%	1.4%	?	?
COc1ccc2oc(-c3cccc(NC(=O)c4cc([N+](=O)[O-])ccc4N4CCOCC4)c3)nc2c1	-0.7%	1.5%	·	·	13µM*	?
O=C(c1ccc(-c2ccccc2Cl)o1)N1CCCCCCC1	-18.0%	?	?	?	?	23.1µM*
COc1ccc(Br)cc1C(=O)Nc1ccccc1N1CCN(C(=O)c2ccccc2)CC1	-1.0%	-27.0%	-8.5%	-21.5%	?	16.4µM*
CCN1C(=O)[C@H]2[C@@H](c3ccc(C)cc3)N3C(=O)N(c4ccc(C)cc4)C(=O)[C@@]3(Cc3ccc(Cl)cc3)[C@H]2C1=O	8.8%	-23.0%	15.2%	8.5%	18.4µM*	20.6µM*
O=C(NCc1ccccc1CN1CCCC1)c1cc2cc(Cl)ccc2o1	-36.4%	-1.6%	-19.4%	-7.3%	18.4µM*	?
S=C(NCC1CCCO1)c1ccc(Br)cc1 (stereo unspecified)	-6.3%	17.2%	-0.2%	-12.4%	?	?
CCc1cc(=O)oc2c(C)c(OCC(=O)Nc3ccc(S(=O)(=O)N(CC)CC)cc3)ccc12	-25.3%	-22.7%	·	·	?	?
COC(=O)COn1c(-n2nc(C)cc2C)nc2ccccc2c1=O	-1.3%	1.2%	-12.1%	-0.2%	?	?
C=CCOc1ccc(/C=C/C(=O)OCC(=O)NCc2ccco2)cc1	0.4%	-6.9%	3.9%	-2.3%	-9.7%	?
Cc1ccc(S(=O)(=O)N2CCC(C(=O)NC3CC(C)(C)NC(C)(C)C3)CC2)cc1C	9.5%	12.8%	-11.2%	-0.5%	-0.8%	-10.3%
CN(C)c1ccc(/C=C2/CCc3ccccc32)cc1	-51.4%	15.8µM*	·	·	14.1µM*	10µM*
COc1ccc(N(CC(=O)Nc2ccccc2C(=O)O)S(=O)(=O)c2ccc(C)c([N+](=O)[O-])c2)cc1	0.0%	-7.0%	-9.6%	-4.2%	1.2%	-20.9%
CCOc1ccc(C2Nc3ccccc3-c3nnc(SCc4ccccc4)nc3O2)cc1OC (stereo unspecified)	-20.8%	8.0%	·	·	18.4µM*	?
CC1(C)CCC[C@]2(C)C3CC(=O)O[C@@]3(C)CC[C@H]12 (stereo partly specified)	·	·	·	·	-0.4%	?
O=S(=O)(c1ccccc1Br)N(Cc1ccccc1)CC(O)COCc1ccccc1 (stereo unspecified)	-71.7%	?	?	?	23.1µM*	?
O=C(COC(=O)C12CC3CC(CC(O)(C3)C1)C2)Nc1ccc(Cl)c(S(=O)(=O)N2CCOCC2)c1	-12.3%	-2.5%	-4.7%	-2.3%	29.1µM*	?
O=C(NC(=S)Nc1nc(-c2cccc([N+](=O)[O-])c2)cs1)c1cc(Cl)ccc1Cl	6.5%	11.0%	24.0%	11.7%	-82.7%	16.4µM*
COc1ccc(C(CNC(=O)c2oc3cc(Br)ccc3c2C)N2CCCCC2)cc1 (stereo unspecified)	5.9%	2.8%	4.3%	5.5%	16.4µM*	23.1µM*
Cc1cc(=O)oc2cc(O[C@@H]3O[C@H](CO)[C@@H](O)[C@H](O)[C@H]3O)ccc12	-0.1%	5.4%	8.5%	10.3%	1.1%	-16.2%
CC(C)CCc1noc(CN2CCN(CC(=O)NC(C)C)CC2)n1	5.1%	7.5%	-11.9%	-4.7%	25.9µM*	25.9µM*
Cc1cccn2c(=O)c(/C=C(\C#N)C(N)=O)c(N3CCN(c4ccccc4)CC3)nc12	0.8%	?	-27.4%	?	?	6.51µM*
CCOC(=O)c1cc2c(=O)n3ccccc3nc2n(Cc2ccco2)c1=NC(=O)c1ccc(C)c(C)c1	3.2%	13.2%	·	·	-23.0%	?
Cc1[nH]c(=O)[nH]c(=O)c1S(=O)(=O)Nc1cccc(Cl)c1C	0.7%	1.4%	·	·	-1.4%	11.2%
SMILES	HepG2 viability	TGFb SMAD3 inh	HT1080-NT tox	HT1080 IDH1KD tx	TDP1 cell CPT	TDP1 cell noCPT
Cc1csc(NC(=O)CSc2nsc(SCC(=O)Nc3nc(C)cs3)c2C#N)n1	-26.9%	-41.9%	-25.5%	?	15.8µM*	12.6µM*
Cc1ccccc1CNC(=O)c1ccc2c(c1)c(C)c(C)n2C	-13.8%	-20.1%	·	·	?	?
CCCC(O)(CCN1CCCCC1)c1ccc(OCC)cc1 (stereo unspecified)	-9.6%	-9.5%	0.0%	-2.7%	?	?
S=C(Nc1ccccc1)Nc1ccc(Br)cn1	-10.4%	4.7%	-6.5%	-3.1%	6.51µM*	3.66µM*
O=C1CC(c2nc(-c3cccc(Cl)c3)no2)CN1c1ccc2c(c1)OCCO2 (stereo unspecified)	13.4%	13.3%	·	·	-12.5%	-8.7%
Cc1nc(N/N=C/c2cccc(F)c2)cc(N2CCOCC2)n1	-18.1%	69.9%	-0.8%	-1.4%	?	?
CC[C@H](CO)Oc1cc(NCc2cccc(N)c2)c2ncn(C(C)C)c2c1	·	·	?	?	25.9µM*	?
CC(C)NC(=O)c1nn(C)c2c1CS(=O)(=O)c1ccccc1-2	10.5%	-2.1%	·	·	-20.1%	0.4%
Cc1cc(C(=O)NNc2ccc(F)cc2)no1	-2.5%	-8.6%	?	5.17µM*	9.0%	-7.8%
CC(NC(=O)C(C)N1CCN(Cc2ccccc2)CC1)c1ccccc1 (stereo unspecified)	-7.4%	-17.4%	17.8%	9.3%	-0.9%	-0.5%
COc1ccc(CN2CCC2(C)C(=O)Nc2ccc(OC)c(OC)c2)cc1 (stereo unspecified)	-4.8%	26.9%	-0.8%	4.9%	?	?
Oc1ccc(Cl)cc1-c1cc(-c2ccco2)[nH]n1	-43.8%	?	?	?	9.2µM*	18.4µM*
Cc1ccc(CN2Cc3cccc4c3[C@@H](CC2=O)[C@H](O)[C@H](O)C4)cc1	-10.2%	?	7.6%	10.4%	-2.9%	-6.9%
CC(=O)Nc1cc(C)c(S(C)(=O)=O)c(C)c1	12.3%	-1.8%	6.5%	12.1%	-5.5%	9.7%
